Among the test systems are SR leukemia; RPMI-8226 leukemia; OVCAR-8 ovarian; OVCAR-5 ovarian; OVCAR-4 ovarian; SK-OV-3 ovarian; IGROV1 ovarian; OVCAR-3 ovarian; HS 578T breast; NCI/ADR-RES ovarian; T-47D breast; BT-549 breast; MDA-MB-435 melanoma; SW-620 colon; MCF7 breast; HCT-116 colon; HCC-2998 colon; KM12 colon.
What all share (experiment): NCI-60 one-dose screen, 48 h (100 = growth as untreated, 0 = no growth, -100 = all killed)
Common to all, as to conditions: 10 µM unless noted

About 83,000 compounds went through this panel and 20% of them were active in at least one assay; those are over-represented in the sample as a whole.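 Assay: single dose, 48 h. Readout: percent growth (0 = no net growth; negative = cell death). Active: <10.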 A number with no mark means an inactive call. Active and inactive are the calls of the source.

As to `COc1cc2oc3cc(C)oc(=O)c3c2cc1OC`, the growth with SR leukemia was 106%; in the test with RPMI-8226 leukemia it was 87.2%; in the test on OVCAR-8 ovarian, 97.3%; in the test on OVCAR-5 ovarian it was 83.1%; with OVCAR-4 ovarian, 93.6%; with SK-OV-3 ovarian it was 103%. For the same molecule, the growth in the test with IGROV1 ovarian was 98.9%; with OVCAR-3 ovarian it was 110%; with HS 578T breast, 106%; in the test with NCI/ADR-RES ovarian, 89.1%; in the test on T-47D breast, 89.8%; with BT-549 breast, 109%. Besides, the growth is 97.7% in the test with MDA-MB-435 melanoma; 103% in the test with SW-620 colon; 98% in the test on MCF7 breast; 90.4% in the test on HCT-116 colon; 92.4% in the test with HCC-2998 colon; 105% in the test with KM12 colon.
Take `Cc1nc(Nc2ccc(NC(=S)Nc3ccccc3)cc2)c2ccccc2n1`: the growth with SR leukemia is 80.5%; with RPMI-8226 leukemia it was 98.6%; in the test on OVCAR-8 ovarian, 101%; in the test with OVCAR-5 ovarian, 110%; with OVCAR-4 ovarian, 121%; in the test with SK-OV-3 ovarian it was 107%. The growth in the test with IGROV1 ovarian is 99.8%; in the test with OVCAR-3 ovarian, 118%; in the test on HS 578T breast, 96%; with NCI/ADR-RES ovarian it was 107%; in the test on T-47D breast it was 87.6%; with BT-549 breast, 113%. Moreover, the growth with MDA-MB-435 melanoma was 112%; in the test on SW-620 colon, 106%; with MCF7 breast, 77.4%; in the test with HCT-116 colon, 101%; in the test with HCC-2998 colon it was 104%; in the test on KM12 colon it was 104%.
Consider `C=CC(=O)N[C@@H](Cc1ccc(-c2cc(Cl)cc(Cl)c2)cc1)[C@@H](O)[C@H](O)C(=O)O`, for which the growth with SR leukemia was 92.8%; in the test with RPMI-8226 leukemia it was 105%; in the test with OVCAR-8 ovarian, 85.9%; in the test on OVCAR-5 ovarian, 86.8%; in the test with OVCAR-4 ovarian, 99.9%; with SK-OV-3 ovarian it was 91.6%. The growth is 105% in the test with IGROV1 ovarian; 114% in the test with OVCAR-3 ovarian; 92.9% in the test on HS 578T breast; 95.6% in the test with NCI/ADR-RES ovarian; 96.1% in the test with T-47D breast; 91.9% in the test on BT-549 breast. The growth in the test with MDA-MB-435 melanoma was 102%; in the test with SW-620 colon, 101%; with MCF7 breast, 93.5%; in the test on HCT-116 colon, 91.5%; in the test with HCC-2998 colon, 87.3%; in the test on KM12 colon, 102%.
For the molecule `CCOc1cccnc1/C=N/NC(N)=S`, the growth in the test with SR leukemia was 6.35% (active); in the test with RPMI-8226 leukemia it was 49.9%; with OVCAR-8 ovarian, 43.7%; in the test with OVCAR-5 ovarian, 66.2%; in the test with OVCAR-4 ovarian, 26.5%; in the test with SK-OV-3 ovarian, 42.7%. The growth was -7.7% (active) in the test with IGROV1 ovarian; 22.2% in the test on OVCAR-3 ovarian; 60.4% in the test on HS 578T breast; 48.8% with NCI/ADR-RES ovarian; 71.8% in the test with T-47D breast; 51.6% in the test with BT-549 breast. For the same molecule, the growth with MDA-MB-435 melanoma is 58.2%; in the test on SW-620 colon, 40.8%; in the test with MCF7 breast, 28.8%; with HCT-116 colon, 32.6%; in the test on HCC-2998 colon it was 52.7%; in the test on KM12 colon, 36.2%.
Consider `CCOC(=O)c1c(C)nc2c(c1N)/C(=C/c1ccc(OC)cc1)C(=O)N2Cc1ccc(F)cc1`, for which the growth with SR leukemia was 1.71% (active); with RPMI-8226 leukemia it was -17.2% (active); in the test with OVCAR-8 ovarian, 8.74% (active); with OVCAR-5 ovarian, -45.2% (active); with OVCAR-4 ovarian, 20.9%; with SK-OV-3 ovarian it was 9.64% (active). Also, the growth was -9.78% (active) in the test on IGROV1 ovarian; -91.4% (active) in the test with OVCAR-3 ovarian; 54.7% with HS 578T breast; 15.1% in the test on NCI/ADR-RES ovarian; -0.0776% (active) with T-47D breast; -85.5% (active) in the test on BT-549 breast. Also, the growth in the test on MDA-MB-435 melanoma was -62.1% (active); with SW-620 colon it was -58.9% (active); in the test with MCF7 breast, -35.7% (active); in the test on HCT-116 colon it was -85.4% (active); in the test with HCC-2998 colon, -83.7% (active); with KM12 colon it was -59.7% (active).
Turning to `Cc1nc(Nc2cccc(NC(=O)Nc3ccc(Cl)cc3)c2)c2ccccc2n1`, the growth in the test with SR leukemia is 22.1%; in the test on RPMI-8226 leukemia, 66.8%; in the test on OVCAR-8 ovarian, 93.9%; in the test on OVCAR-5 ovarian, 106%; in the test on OVCAR-4 ovarian, 47.8%; in the test with SK-OV-3 ovarian it was 97.8%. Further, the growth with IGROV1 ovarian is 102%; with OVCAR-3 ovarian, 90.7%; with HS 578T breast, 104%; in the test on NCI/ADR-RES ovarian, 87.4%; in the test on T-47D breast, 71.2%; in the test on BT-549 breast, 101%. Besides, the growth with MDA-MB-435 melanoma was 79.3%; in the test with SW-620 colon, 46.7%; in the test with MCF7 breast it was 78.1%; with HCT-116 colon, 67.1%; in the test on HCC-2998 colon, 106%; in the test on KM12 colon, 69.7%.
On to `c1ccc2[nH]c(SSc3nc4ncncc4[nH]3)nc2c1`, for which the growth was 32.8% with SR leukemia; 14.6% in the test on RPMI-8226 leukemia; 23% in the test on OVCAR-8 ovarian; 44.6% in the test with OVCAR-5 ovarian; 33.9% in the test with OVCAR-4 ovarian; 24.1% with SK-OV-3 ovarian. Also, the growth was 43.5% in the test on IGROV1 ovarian; 22.9% in the test with OVCAR-3 ovarian; 59.7% with HS 578T breast; 26.2% in the test on NCI/ADR-RES ovarian; 46.5% with T-47D breast; 46.7% in the test with BT-549 breast. The growth in the test with MDA-MB-435 melanoma is 19.7%; in the test with SW-620 colon, 36.3%; with MCF7 breast it was 9.76% (active); in the test on HCT-116 colon, 20.8%; with HCC-2998 colon it was 18.2%; with KM12 colon it was 15.1%.
As to `Cc1ccc(Nc2ccc(Nc3ccc(C)cc3S(=O)(=O)O)c3c2C(=O)c2ccccc2C3=O)c(S(=O)(=O)O)c1`, the growth in the test with SR leukemia is 108%; in the test on RPMI-8226 leukemia it was 87.8%; in the test with OVCAR-8 ovarian it was 97.6%; in the test on OVCAR-5 ovarian, 106%; in the test with OVCAR-4 ovarian it was 102%; with SK-OV-3 ovarian, 111%. The growth with IGROV1 ovarian is 114%; in the test on OVCAR-3 ovarian, 95.5%; in the test with HS 578T breast it was 88.7%; in the test with NCI/ADR-RES ovarian, 102%; with T-47D breast it was 111%; in the test on BT-549 breast, 103%. For the same molecule, the growth is 103% in the test with MDA-MB-435 melanoma; 92% in the test with SW-620 colon; 92.2% with MCF7 breast; 87% in the test with HCT-116 colon; 112% in the test with HCC-2998 colon; 96.7% in the test on KM12 colon.
Consider `c1ccc(-c2oc3ccccc3c2-c2ccccc2)cc1`, for which the growth in the test with SR leukemia is 57.3%; with RPMI-8226 leukemia, 107%; in the test on OVCAR-8 ovarian it was 102%; in the test on OVCAR-5 ovarian, 105%; in the test on OVCAR-4 ovarian, 96.7%; in the test with SK-OV-3 ovarian it was 101%. In addition, the growth in the test with IGROV1 ovarian is 87.8%; in the test on OVCAR-3 ovarian, 100%; in the test on HS 578T breast, 110%; in the test with NCI/ADR-RES ovarian, 110%; in the test on T-47D breast, 75.7%; in the test with BT-549 breast, 106%. Besides, the growth in the test on MDA-MB-435 melanoma is 99.5%; in the test on SW-620 colon, 105%; in the test with MCF7 breast, 115%; with HCT-116 colon, 98.5%; with HCC-2998 colon, 111%; with KM12 colon, 104%.

Values taken from PubChem BioAssay (NCI).
